Results on eight molecules are retold here after PubChem BioAssay (NCATS).

Assay [1] is described as follows: qHTS profiling of the MIPE4 collection as inhibitors of Plasmodium falciparum (DD2) proliferation (Rep 2) (AID 743346; call rule not given here). The settings on record: P. falciparum Dd2 in erythrocytes, SYBR Green DNA, 72 h; at 28.5 µM unless noted. The gist of the method:
(§1)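 Erythrocytes infected with P. falciparum (0.3% parasitemia, 2.5% hematocrit) incubated with compounds 72 h at 37 C, 5% CO2. Lysis with saponin/Triton buffer containing SYBR Green I, overnight at room temperature in the dark; DNA fluorescence (485/535 nm) normalised to 0.29 uM artemisinin and DMSO.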

Assay [2] is described as follows: qHTS profiling of the MIPE4 collection as inhibitors of Plasmodium falciparum (HB3) proliferation (AID 743347; call rule not given here;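 also: plate controls were DMSO vehicle wells for no effect and artemisinin wells for full effect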). The settings on record: P. falciparum HB3 in erythrocytes, SYBR Green DNA, 72 h; at 28.5 µM unless noted. The method, boiled down: as §1
Assay [3] is described as follows: High-throughput drug toxicity screening in the BPDCN cell line Gen2.2 (AID 1224824; call rule not given here;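 also: cells exposed to compounds for 48 h before reading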). The settings on record: Gen2.2 BPDCN cells; at 45.8 µM (top of the series) unless noted. The gist of the method: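 Readout is ATP luminescence from Gen2.2 cells after two days of drug exposure in serum-containing medium at 37 °C. Values express percent activity, with vehicle defining full signal and 9.2 uM bortezomib defining zero.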

A short description of assay [4]: High-throughput drug toxicity screening in the BPDCN cell line Cal-1 (AID 1224825; call rule not given here). The settings on record: Cal-1 BPDCN cell viability, qHTS; at 45.8 µM (top of the series) unless noted. The method, boiled down:
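Cal-1 cells, 500 per well in phenol-red-free RPMI with 10% FBS, exposed to compounds for 48 hours at 37C, 5% CO2. Viability read by CellTiter-Glo luminescence; percent activity normalized to DMSO (100%) and 9.2 uM bortezomib final (0%).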

Assay [5] can be described thus: qHTS assay for measurement of the activity of small molecule inhibitors on Zika virus induced Caspase-3 activity in human iPSC derived neural progenitor cells (hNPCs) (AID 1224857). Also: % of control where 0% means no effect; nearly all actives have a fitted effect of over 65% in size. The method, boiled down: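 Human iPSC-derived neural progenitor cells pretreated 1 hr with compounds, then infected with Zika virus (2 FFU/cell) for 6 hours at 37 C. Caspase-3/7 measured by Caspase-Glo luminescence; % inhibition calculated from induction scaled to uninfected (0%) and infected (100%) wells.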

Assay [6] is described as follows: qHTS assay for measurement of the activity of small molecule inhibitors on Zika virus induced Caspase-3 activity in human astrocytoma cells (AID 1224859).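 Also: plate controls were ZIKV-infected untreated cells for no effect and uninfected cells for full effect.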 The method, boiled down: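 SNB-19 astrocytoma cells, 250/well, pretreated 1 h with compounds, then Zika virus at 2 FFU/cell for 6 h at 37 C; Caspase-Glo 3/7 luminescence after 30 min; percent inhibition normalised to uninfected and infected controls.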

Assay [7] can be described thus: qHTS Screen of the MIPE 4.0 Collection Against Ewings Sarcoma (RDES) (AID 1259252). Also: nearly all actives have a fitted effect of over 35% in size. Also: potency is read from the fitted curve at half-maximal effect. The method, boiled down: (§2)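 Viability screen: 48 h incubation at 37C, 95% humidity, 5% CO2 with serially titrated compound, followed by CellTiter-Glo readout.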
A short description of assay [8]: qHTS Screen of the MIPE 4.0 Collection Against Ewings Sarcoma (TC71) (AID 1259253). Also: nearly all actives have a fitted effect of over 40% in size. Also: potency is read from the fitted curve at half-maximal effect. The gist of the method: as §2
Assay [9] is described as follows: qHTS Screen of the MIPE 4.0 Collection Against Ewings Sarcoma (EW8) (AID 1259255). Also: nearly all actives have a fitted effect of over 35% in size. Also: potency is read from the fitted curve at half-maximal effect.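 As to viability: 100% = DMSO-treated cells and 0% = medium-only wells without cells.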 The method, boiled down:
as §2

The nature of assay [10]: qHTS Screen of the MIPE 4.0 Collection Against Ewings Sarcoma (TC32) (AID 1259256). Also: nearly all actives have a fitted effect of over 45% in size. Also: potency is read from the fitted curve at half-maximal effect. The gist of the method:
as §2

Records with an inconclusive call do not appear. Calls of active or inactive are those of the source. Unless noted, calls follow the shape of the dose curve; as a rule, active = well fitted inhibition curve with a large enough effect; inconclusive = small, poorly fitted or top-dose-only effect; inactive = no such curve, though single readings can be large or run the other way.

`CC(C)(N)c1ccc(-c2nc3ccccc3nc2-c2ccccc2)cc1` displayed a parasite growth, % of control (lower = inhibition) in assay [1] of 26.5%. The same molecule showed a growth, % of control in assay [2] of 18.5%. Besides, the cell viability, % of control (lower = more cytotoxic) in assay [3] was determined as 8.3%. Besides, the viability (% of control) in [4] was 4.03%. The Potency result in assay [5] and in assay [6] was “inactive” throughout. The Potency in [7] was 26.4 µM (active); in assay [8], 26.4 µM (active); in assay [9] it was 20.9 µM (active); in assay [10], 23.5 µM (active).
For `c1ccc(CNc2nc(NCc3ccccc3)c3ccccc3n2)cc1`, the parasite growth, % of control (lower = inhibition) in assay [1] was found to be 10.1%. The growth, % of control in assay [2] was determined as 8.52%. In addition, the cell viability, % of control (lower = more cytotoxic) in assay [3] was determined as 6.1%. Further, the viability (% of control) in assay [4] amounted to 2.67%. The Potency result in assay [5] and in assay [6] was “inactive” throughout. In addition, the Potency is 20.9 µM (active) in [7], 26.4 µM (active) in assay [8], 20.9 µM (active) in [9] and 23.5 µM (active) in assay [10].
Consider `C[C@@H]1[C@H](C)CC[C@]2(C(=O)O)CC[C@]3(C)C(=CC[C@@H]4[C@@]5(C)C[C@@H](O)[C@H](O)[C@@](C)(CO)[C@H]5CC[C@]43C)[C@@H]12`, for which the parasite growth, % of control (lower = inhibition) in [1] amounted to 52.5%. The same molecule displayed a growth, % of control in assay [2] of 43.6%. Also, in assay [3], the cell viability, % of control (lower = more cytotoxic) amounted to 106%. Further, the viability (% of control) in assay [4] worked out at 122%. For the same molecule, the Potency entry in assay [5], in assay [6], in assay [7], in assay [8], in assay [9] and in [10] was “inactive” each time.
Turning to `COc1cc2c(cc1OC)[C@@H]1C(=O)c3ccc4c(c3O[C@@H]1CO2)C=CC(C)(C)O4`, the parasite growth, % of control (lower = inhibition) in [1] is 39.7%. This molecule also gave a growth, % of control in assay [2] of 47.7%. Moreover, the cell viability, % of control (lower = more cytotoxic) in assay [3] came to 7.01%. For the same molecule, the viability (% of control) in [4] is 3.79%. Further, the Potency entry in assay [5] and in assay [6] was “inactive” throughout. Moreover, the Potency in assay [7] was 23.5 µM (active); in [8], 23.5 µM (active); in assay [9], 33.2 µM (active); in assay [10] it was 0.0662 µM (active).
For `C[C@@H]1CC[C@@]2(OC1)OC1CC3C4CC=C5CC(O)CCC5(C)C4CCC3(C)C1[C@@H]2C` (stereo not given in full), in assay [1], the parasite growth, % of control (lower = inhibition) came out at 64.4%. Also, in assay [2], the growth, % of control came out at 99.7%. For the same molecule, the cell viability, % of control (lower = more cytotoxic) in assay [3] came out at 128%. In addition, the viability (% of control) in [4] came out at 115%. Besides, the Potency entry in [5], in assay [6], in [7], in assay [8], in assay [9] and in assay [10] was “inactive” in each case.
For the molecule `C=C1C(=CC=C2CCC[C@]3(C)[C@@H]([C@H](C)CCCC(C)(C)O)CC[C@@H]23)C[C@@H](O)C[C@@H]1O`, the parasite growth, % of control (lower = inhibition) in [1] came out at 22.4%. In assay [2], this molecule returned a growth, % of control of 9.14%. Also, the cell viability, % of control (lower = more cytotoxic) in assay [3] turned out to be 20.5%. Moreover, the viability (% of control) in assay [4] turned out to be 6.91%. The Potency entry in [5] and in assay [6] was “inactive” in each case. Also, the Potency in assay [7] was 2.64 µM (active); in assay [8] it was 2.96 µM (active); in assay [9], 5.26 µM (active); in [10], 3.72 µM (active).
`COC(=O)[C@@H]1CC2=CC(=O)CC[C@]2(C)[C@@]23O[C@@H]2C[C@@]2(C)[C@H](CC[C@@]24CCC(=O)O4)[C@@H]13` registered a parasite growth, % of control (lower = inhibition) in assay [1] of 61.4%. Also, in assay [2], the growth, % of control was found to be 49.1%. Besides, the cell viability, % of control (lower = more cytotoxic) in assay [3] was 132%. In [4], the viability (% of control) stood at 108%. Besides, the Potency result in [5], in [6], in assay [7], in assay [8], in assay [9] and in [10] was “inactive” in each case.
In turn, `COc1ccnc2[nH]cc(C(=O)C(=O)N3CCN(C(=O)c4ccccc4)C[C@@H]3C)c12` came in with a parasite growth, % of control (lower = inhibition) in [1] of 86.4%. Moreover, in assay [2], the growth, % of control came to 99.1%. Also, the cell viability, % of control (lower = more cytotoxic) in [3] is 172%. Further, in assay [4], the viability (% of control) was determined as 119%. For the same molecule, the Potency entry in assay [5], in [6], in [7] and in [9] was “inactive” throughout. The Potency is 2.64 µM (active) in [8] and 4.18 µM (active) in [10].
